The supplement of paper PMC7726561

B1: unnamed (peptide)
chain: SYDLANRDF
B2: unnamed (peptide)
chain: RFDSDVGEF
B3: unnamed (peptide)
chain: NYDFGPIHM
B4: unnamed (peptide)
chain: NYDEALRLL
B5: unnamed (peptide)
chain: SFDEIHQLF
B6: unnamed (peptide)
chain: FFDPSLLHL
B7: unnamed (peptide)
chain: LYDEAIRHF
B8: unnamed (peptide)
chain: KADGVPVYL
B9: unnamed (peptide)
chain: FNDTFVHV
B10: unnamed (peptide)
chain: SYDHVELTF
B11: unnamed (peptide)
chain: SFDSTVRL
B12: unnamed (peptide)
chain: FYPPDPAQL
B13: unnamed (peptide)
chain: LFDDKAVEI
B14: unnamed (peptide)
chain: SFDAHLTEL
B15: unnamed (peptide)
chain: TFDVSPKAV
B16: unnamed (peptide)
chain: TFDASRTTF
B17: unnamed (peptide)
chain: HFDDFVTNL
B18: unnamed (peptide)
chain: AYDDKIYYF
B19: unnamed (peptide)
chain: QLDPLVVEL
B20: unnamed (peptide)
chain: SFDVSQKF
B21: unnamed (peptide)
chain: VWDVIGRSL
B22: unnamed (peptide)
chain: IFDSKVTEI
B23: unnamed (peptide)
chain: IYDEAISSF
B24: unnamed (peptide)
chain: AFDLTEQRY
B25: unnamed (peptide)
chain: FLPEAPAEL
B26: unnamed (peptide)
chain: FFDSQGQVLL
B27: unnamed (peptide)
chain: AFDASRTSF
B28: unnamed (peptide)
chain: VYDLLKTNL
B29: unnamed (peptide)
chain: AFDVHLNAF
B30: unnamed (peptide)
chain: SFDETVTHF
B31: unnamed (peptide)
chain: YFPELIANF
B32: unnamed (peptide)
chain: FTDEESRVF
B33: unnamed (peptide)
chain: VFDPIGHF
B34: unnamed (peptide)
chain: MLDPLEVHL
B35: unnamed (peptide)
chain: TYDYAKTIL
B36: unnamed (peptide)
chain: VYDIAAKF
B37: unnamed (peptide)
chain: HFDLSVIEL
B38: unnamed (peptide)
chain: ILDPHVVLL
B39: unnamed (peptide)
chain: DFDMTLSRF
B40: unnamed (peptide)
chain: FWDGKIVLV
B41: unnamed (peptide)
chain: SFEEKPVYI
B42: unnamed (peptide)
chain: GGSFDVADRMF
B43: unnamed (peptide)
chain: FFDTNTSVL
B44: unnamed (peptide)
chain: RFEDSPSYV
B45: unnamed (peptide)
chain: VFDEAIRAVL
B46: unnamed (peptide)
chain: VFHVQQTEM
B47: unnamed (peptide)
chain: VADPYVVIM

target: HLA-C*04:01; experiment: thermal melting temperature (Tm) of peptide-HLA complex; higher = more thermostable pHLA complex; details: C1R-A*02:01
Experimental: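 Endogenous HLA-C*04:01 ligands were detected in the thermostability assays of both the C1R-A*02:01 and C1R-B*07:02 lines. Lysates were heated 10 min at 37-73 °C and pHLA immunoprecipitated with W6/32. Peptides were quantified by DIA-MS and Tm was taken from a logistic sigmoid fit.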

Sequence | thermal melting temperature [°C]
B1 | 58.3
B2 | 54.9
B3 | 54.2
B4 | 54
B5 | 47.8
B6 | 55.4
B7 | 56.5
B8 | 56.5
B9 | 49.3
B10 | 51.3
B11 | 52.9
B12 | 49.5
B13 | 57.2
B14 | 53
B15 | 41.9
B16 | 53.4
B17 | 58.7
B18 | 56.1
B19 | 50
B20 | 49
B21 | 53.5
B22 | 55.4
B23 | 58.9
B24 | 55.9

Sequence | thermal melting temperature [°C]
B25 | 54.1
B26 | 51
B27 | 52.4
B28 | 59
B29 | 55.5
B30 | 58.6
B31 | 45.6
B32 | 48.1
B33 | 59.3
B34 | 47.2
B35 | 49
B36 | 56.9
B37 | 57.1
B38 | 54.8
B39 | 52.8
B40 | 62.5
B41 | 56.8
B42 | 53.1
B43 | 55.5
B44 | 54.4
B45 | 60.2
B46 | 53.8
B47 | 53.4

same assay, conditions: C1R-B*07:02

Sequence | thermal melting temperature [°C]
B1 | 57.8
B2 | 54.5
B3 | 55.8
B4 | 53
B5 | 52
B6 | 55.8
B7 | 60
B8 | 57.1
B9 | 48.5
B10 | 51.9
B11 | 54.6
B12 | 51.5
B13 | 57.2
B14 | 52.9
B15 | 48.1
B16 | 53.5
B17 | 58
B18 | 55.7
B19 | 46.9
B20 | 49.7
B21 | 51.9
B22 | 54.8
B23 | 62.7
B24 | 56.4

Sequence | thermal melting temperature [°C]
B25 | 55.9
B26 | 53.6
B27 | 52.8
B28 | 58.3
B29 | 55.9
B30 | 59.8
B31 | 45.3
B32 | 46.7
B33 | 58.8
B34 | 52.5
B35 | 46.9
B36 | 57.6
B37 | 60.5
B38 | 57.6
B39 | 54.5
B40 | 60.7
B41 | 55.5
B42 | 53.2
B43 | 59.4
B44 | 52.3
B45 | 58.8
B46 | 54.5
B47 | 54.6
